Measured values: PubChem BioAssay (NCATS)
Results filed as inconclusive are left out. Entries that show only a call come without a potency. The source made the active and inactive calls. The call rests on the fitted dose curve; in most records, active means well fitted curve in the direction sought with a large enough effect; inconclusive means small, poorly fitted or top-dose-only effect, or another doubt; inactive means no such curve, though single readings can be large; an effect the other way counts as inactive or inconclusive. Peptide text beside a SMILES is read from it.

Assays:
[1] = target: ATP-dependent 6-phosphofructokinase (Trypanosoma brucei brucei) (UniProt O15648); assay: qHTS Assay to Find Inhibitors of T. brucei phosphofructokinase: hit validation (AID 492961);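 further: luminescence reports ADP formed as PFK phosphorylates fructose-6-phosphate with ATP; series mostly up to about 51 µM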
Chain of ATP-dependent 6-phosphofructokinase (Trypanosoma brucei brucei) (O15648 whole entry, looked up): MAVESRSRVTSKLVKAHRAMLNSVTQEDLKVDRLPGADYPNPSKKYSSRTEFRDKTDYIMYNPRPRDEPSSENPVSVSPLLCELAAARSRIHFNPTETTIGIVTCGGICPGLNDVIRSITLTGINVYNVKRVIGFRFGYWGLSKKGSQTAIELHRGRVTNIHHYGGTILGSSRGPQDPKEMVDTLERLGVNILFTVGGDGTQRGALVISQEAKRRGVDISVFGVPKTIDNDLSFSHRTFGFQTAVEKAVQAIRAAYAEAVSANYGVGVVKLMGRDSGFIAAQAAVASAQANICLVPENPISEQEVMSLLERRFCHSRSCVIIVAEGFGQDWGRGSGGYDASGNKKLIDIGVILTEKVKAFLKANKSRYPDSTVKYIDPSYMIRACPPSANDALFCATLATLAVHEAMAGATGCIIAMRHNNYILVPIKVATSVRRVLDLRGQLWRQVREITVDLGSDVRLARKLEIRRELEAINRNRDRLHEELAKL
In short: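 In this biochemical qHTS validation, titrated compounds were tested against 1.25 nM PFK with 0.1 mM ATP and 0.5 mM F6P. Percent activity came from controls lacking or containing enzyme.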

[2] = target: Ubiquitin carboxyl-terminal hydrolase 1 (Homo sapiens) (UniProt O94782); assay: Inhibitors of USP1/UAF1: Pilot qHTS (AID 504865); further: nearly all actives have a fitted effect of over 35% in size; further: potency means the concentration at half of the fitted maximal effect
Chain of Ubiquitin carboxyl-terminal hydrolase 1 (Homo sapiens) (O94782 whole entry, looked up): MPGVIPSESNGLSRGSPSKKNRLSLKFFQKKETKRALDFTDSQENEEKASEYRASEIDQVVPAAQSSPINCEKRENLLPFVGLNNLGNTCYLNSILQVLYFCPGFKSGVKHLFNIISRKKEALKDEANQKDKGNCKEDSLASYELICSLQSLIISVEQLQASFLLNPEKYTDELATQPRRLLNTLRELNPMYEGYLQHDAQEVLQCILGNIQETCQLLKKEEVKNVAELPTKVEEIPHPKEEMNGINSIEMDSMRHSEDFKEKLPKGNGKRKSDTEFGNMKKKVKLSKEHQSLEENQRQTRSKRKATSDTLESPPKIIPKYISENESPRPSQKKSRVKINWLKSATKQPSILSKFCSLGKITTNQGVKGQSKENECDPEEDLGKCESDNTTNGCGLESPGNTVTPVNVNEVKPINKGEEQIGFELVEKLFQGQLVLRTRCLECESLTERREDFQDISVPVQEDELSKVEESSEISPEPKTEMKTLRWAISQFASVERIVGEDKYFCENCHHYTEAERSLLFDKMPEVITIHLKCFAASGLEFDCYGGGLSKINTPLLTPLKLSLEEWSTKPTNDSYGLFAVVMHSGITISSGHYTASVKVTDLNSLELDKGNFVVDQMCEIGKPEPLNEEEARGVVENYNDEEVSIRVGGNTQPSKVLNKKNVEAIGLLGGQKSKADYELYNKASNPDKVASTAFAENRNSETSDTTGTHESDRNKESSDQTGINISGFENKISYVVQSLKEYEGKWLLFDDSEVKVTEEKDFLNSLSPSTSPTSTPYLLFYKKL
In short: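 In 50mM HEPES pH 7.8 containing 0.5mM EDTA, 1mM TCEP, 0.1 mg/ml BSA and 0.01% Tween-20, 1nM USP1/UAF1 is exposed to compound for 15 min, then Ub-Rho (150nM final) is added and fluorescence is read over time.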

[3] = target: DNA dC->dU-editing enzyme APOBEC-3G (Homo sapiens) (UniProt Q9HC16); assay: qHTS for inhibitors of Vif-A3G interactions: Validation (AID 588379)
Chain of DNA dC->dU-editing enzyme APOBEC-3G (Homo sapiens) (Q9HC16 whole entry, looked up): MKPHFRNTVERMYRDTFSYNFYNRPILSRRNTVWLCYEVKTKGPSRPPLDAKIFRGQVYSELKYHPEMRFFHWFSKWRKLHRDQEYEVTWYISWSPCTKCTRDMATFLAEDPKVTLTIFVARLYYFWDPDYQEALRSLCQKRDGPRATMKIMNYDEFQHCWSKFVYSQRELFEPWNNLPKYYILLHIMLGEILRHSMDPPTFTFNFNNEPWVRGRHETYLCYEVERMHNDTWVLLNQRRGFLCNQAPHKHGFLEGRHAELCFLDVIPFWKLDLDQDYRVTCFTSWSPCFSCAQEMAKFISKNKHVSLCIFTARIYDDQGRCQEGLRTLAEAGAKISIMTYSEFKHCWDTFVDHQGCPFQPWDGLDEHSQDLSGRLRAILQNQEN
In short: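 Yellow fluorescence (Ex 488, Em 500-530) of Vif-coexpressing HeLa A3G-eYFP cells, scanned by Acumen cytometer, reports blocked A3G degradation. Cells plated at 700/well overnight at 37 deg C before compound addition, then a further overnight compound incubation at 37 deg C.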

Row | SMILES | outcome [1] | Potency [2] | outcome [3]
1 | CC1=C(C)C(=O)C(C(CCCCCC(=O)O)c2ccccc2)=C(C)C1=O (stereo not given) | inactive |  | 
2 | COC1=C(OC)C(=O)C(CCCCCCCCCCO)=C(C)C1=O | inactive | inactive | 
3 | CCCc1cc(=O)[nH]c(=S)[nH]1 | inactive | inactive | 
4 | COC(=O)[C@H](Cc1ccccc1)NC(=O)[C@@H](N)CC(=O)O (H-Asp-Phe-OMe) | inactive | inactive | 
5 | CS(=O)(=O)OCCCCOS(C)(=O)=O | inactive | inactive | 
6 | Cc1ccc(NC(=O)c2ccc(CN3CCN(C)CC3)cc2)cc1Nc1nccc(-c2cccnc2)n1 | inactive |  | 
7 | Cc1c(C(=O)NN2CCCCC2)nn(-c2ccc(Cl)cc2Cl)c1-c1ccc(Cl)cc1 | inactive |  | 
8 | CCCCC(CC)COC(=O)C(C#N)=C(c1ccccc1)c1ccccc1 (stereo not given) | inactive |  | 
9 | CCCCCCCCCCCCCCCCCCCCCCO | inactive | inactive | 
10 | C[Se]CCC(N)C(=O)O (stereo not given) | inactive | inactive | 
11 | CC(C)c1ccc2oc3nc(N)c(C(=O)O)cc3c(=O)c2c1 | inactive |  | 
12 | O=C(O)CCNC(=O)c1ccc(N=Nc2ccc(O)c(C(=O)O)c2)cc1 | inactive |  | 
13 | N[C@@H](Cc1cc(I)c(Oc2cc(I)c(O)c(I)c2)c(I)c1)C(=O)O | inactive |  | 
14 | COCCCOc1ccnc(CS(=O)c2nc3ccccc3[nH]2)c1C (stereo not given) | inactive | inactive | 
15 | CN1CCC(=C2c3ccccc3CCc3sccc32)CC1 | inactive | inactive | 
16 | O=P(O)(O)C(O)(Cn1ccnc1)P(=O)(O)O | inactive | inactive | 
17 | CCCCCCCCOc1ccccc1C(=O)Nc1ccc(C(=O)OCC[N+](C)(CC)CC)cc1 |  | 79.4 µM (active) | 
18 | C[C@]12CCC(=O)C=C1CC[C@@H]1[C@H]2[C@@H](O)C[C@@]2(C)[C@H]1CC[C@]2(O)C(=O)CO | inactive | inactive | 
19 | CN(c1nccc(=O)[nH]1)C1CCN(c2nc3ccccc3n2Cc2ccc(F)cc2)CC1 | inactive | inactive | 
20 | CN1C(C(=O)Nc2ccccn2)=C(O)c2sccc2S1(=O)=O | inactive | inactive | 
21 | Nc1nc(Cl)nc2c1ncn2[C@H]1C[C@H](O)[C@@H](CO)O1 |  | inactive | 
22 | S=c1nc[nH]c2nc[nH]c12 |  | inactive | 
23 | c1ccc2[nH]c(-c3cscn3)nc2c1 |  | inactive | 
24 | O=C(CS(=O)Cc1ccco1)NCC=CCOc1cc(CN2CCCCC2)ccn1 (stereo not given) | inactive | inactive | 
25 | Cn1c(NCCN(CCO)CCCc2ccc([N+](=O)[O-])cc2)cc(=O)n(C)c1=O | inactive | inactive | 
26 | Nc1ccc(S(N)(=O)=O)cc1 |  | inactive | 
27 | CC(C)[C@H](N)C(=O)OCCOCn1cnc2c(=O)[nH]c(N)nc21 | inactive | inactive | 
28 | O=C(O)c1cc(=O)c2c(OCC(O)COc3cccc4oc(C(=O)O)cc(=O)c34)cccc2o1 |  | inactive | 

Row | SMILES | outcome [1] | Potency [2] | outcome [3]
29 | C=CCc1cc(OC)c(O)c(C(=O)NCCO)c1 | inactive | inactive | 
30 | N=C(N)c1ccc2cc(OC(=O)c3ccc(N=C(N)N)cc3)ccc2c1 | inactive | inactive | 
31 | CN(C)CCc1c[nH]c2ccc(Cn3cncn3)cc12 | inactive | inactive | 
32 | CCC1=C(C)CN(C(=O)NCCc2ccc(S(=O)(=O)NC(=O)NC3CCC(C)CC3)cc2)C1=O (stereo not given) |  | inactive | 
33 | COc1c2occc2cc2ccc(=O)oc12 |  | inactive | inactive
34 | O=C(NCCO[N+](=O)[O-])c1cccnc1 | inactive | inactive | inactive
35 | N=C(N=C(N)N)N1CCOCC1 | inactive | inactive | 
36 | Nc1cccc2c1CN(C1CCC(=O)NC1=O)C2=O (stereo not given) | inactive | inactive | 
37 | COC(=O)C1=C(C)NC(C)=C(C(=O)OC(C)C)C1c1cccc2nonc12 (stereo not given) |  |  | inactive
38 | C[C@H](Cn1cnc2c(N)ncnc21)OCP(=O)(O)O | inactive | inactive | 
39 | CCN(CC)CCOc1ccc(Cc2ccccc2)cc1 | inactive | inactive | inactive
40 | CCOc1cc(CC(=O)N[C@@H](CC(C)C)c2ccccc2N2CCCCC2)ccc1C(=O)O | inactive | inactive | 
41 | Cc1ccc(C)c(OCCCC(C)(C)C(=O)O)c1 |  | inactive | 
42 | NS(=O)(=O)c1cc(C(=O)O)c(NCc2ccco2)cc1Cl |  | inactive | 
43 | Cc1cc(=O)oc2cc(O)ccc12 | inactive | inactive | 
44 | CC(=O)Nc1ccc(O)cc1 |  |  | inactive
45 | Cc1ccc(S(=O)(=O)NC(=O)NN2CC3CCCC3C2)cc1 (stereo not given) |  | inactive | 
46 | CCc1nc(N)nc(N)c1-c1ccc(Cl)cc1 |  | inactive | 
47 | CN(C)C(=O)COC(=O)Cc1ccc(OC(=O)c2ccc(N=C(N)N)cc2)cc1 | inactive | inactive | 
48 | CCCOc1ccc2nc(NC(=O)OC)[nH]c2c1 |  | inactive | 
49 | O=C(O)c1cn(-c2ccc(F)cc2)c2cc(N3CCNCC3)c(F)cc2c1=O | inactive | inactive | 
50 | CCCCc1ccc2nc(NC(=O)OC)[nH]c2c1 | inactive | inactive | 
51 | CC(S)C(=O)NCC(=O)O (stereo not given) | inactive | inactive | 
52 | CCOC(=O)C1=C(O)C(=O)N(Cc2ccccc2)C1 |  |  | inactive
53 | CCC[C@@H]1C[C@@H](C(=O)N[C@@H]([C@H]2O[C@H](SC)[C@H](O)[C@@H](O)[C@H]2O)[C@@H](C)O)N(C)C1 | inactive | inactive | 
54 | COc1ccc(C2(C#N)CCC(C(=O)O)CC2)cc1OC1CCCC1 (stereo not given) | inactive | inactive | 
55 | Cc1nc(Nc2ncc(C(=O)Nc3c(C)cccc3Cl)s2)cc(N2CCN(CCO)CC2)n1 | inactive | inactive | 
